Measured values taken from ChEMBL document CHEMBL4513216, “Probing the Open Global Health Chemical Diversity Library for Multistage-Active Starting Points for Next-Generation Antimalarials” (ACS Infect Dis, 2020).
Hit rate of the full screen: of about 69,000 compounds, about 8,600 (12%) showed an effect of 50% or more. The entries come from a sample that favours strong results as a whole.

test system: Plasmodium berghei; test: Screen against P. berghei liver stage (PbLuc), transformed with Luciferase, at 10uM; type: functional, HepG2; settings: tested at 10 uM

In order of falling INHIBITION:
1. CCn1nc(C)c(C(=O)NCc2csc(C3CC3)n2)c1C  76.3%
2. COCCC(=O)Nc1ccnn1-c1ccccc1  67.1%
3. CCn1cc(C(=O)NCc2csc(C3CC3)n2)c(C)n1  67%
4. COCC(=O)Nc1ccnn1-c1ccc(Cl)cc1  64.3%
5. O=C(c1ccc(Cl)o1)N1CCCC(c2cc(C(F)(F)F)[nH]n2)C1 (stereo not given)  63.4%
6. Cc1ccoc1C(=O)N1CCCC(c2cc(C(F)(F)F)[nH]n2)C1 (stereo not given)  62.6%
7. CC(C)(C)c1cn2c(n1)C(CNCc1ccccn1)CCC2 (stereo not given)  56.5%
8. CC(C)(C#N)C(=O)N1CCCC(c2cc(C(F)(F)F)[nH]n2)C1 (stereo not given)  55.5%
9. COCCOCC(=O)Nc1ccnn1-c1ccc(Cl)cc1  54.6%
10. Cc1ccc(C(=O)N2CCCC(c3cc(C(F)(F)F)[nH]n3)C2)o1 (stereo not given)  54.4%
11. CC(C)(C)c1cn2c(n1)C(CNCc1cnn3ccccc13)CCC2 (stereo not given)  51.1%
12. CC(C)Cc1cc(C(=O)NC(C)C)[nH]n1  50.8%
13. Cc1cn2c(n1)C(CNCc1cnn3ccccc13)CCC2 (stereo not given)  50.1%
14. C=C(C)COc1ccccc1C(=O)N1CCC(C(=O)NCC)C1 (stereo not given)  48.5%
15. Cc1ccccc1-n1nccc1NC(=O)CCOC(C)C  43.8%
16. Cc1cc(C2CCCN(C(=O)c3ccc(Cl)o3)C2)n[nH]1 (stereo not given)  42.9%
17. CN(C)C(=O)CNC(=O)c1cc2ccccc2nc1N1CCCC1  42.3%
18. COc1nccc(N2CC[C@@H](N3CCCCCC3)[C@H](O)C2)c1C#N  42.1%
19. CCN(c1ccc(C(=O)N2CCCCC2)cc1)S(=O)(=O)CC  40.3%
20. Cc1nccc(C(=O)N2CCCC(c3cc(C(F)(F)F)[nH]n3)C2)n1 (stereo not given)  40%
21. O=C(c1ccco1)N1CCCC(c2cc(C(F)(F)F)[nH]n2)C1 (stereo not given)  36.1%
22. CC(C)(C)NC(=O)NCc1cnn2ccccc12  35.2%
23. COCCN1C(=O)CCC12CCC(NCc1cccnc1OC)CC2 (stereo not given)  34.6%
24. Cc1cc(C(=O)N2CCCC(c3cc(C(F)(F)F)[nH]n3)C2)on1 (stereo not given)  33.8%
25. NC(=O)C(CNC(=O)CCc1ccccc1)Cc1ccc(F)cc1 (stereo not given)  33.4%
26. Cc1nccc([C@H]2C[C@@H]3CCN(S(C)(=O)=O)C[C@H]3O2)n1  33.2%
27. CCOC(=O)N1CCN(C(=O)C(CC)n2cccn2)CC1 (stereo not given)  31.2%
28. Cc1cc2cc(NC(=O)Cn3ncc(N4CCCC4)cc3=O)ccc2o1  30.3%
29. Cc1nc(C)c(CNCC2CCCn3ccnc32)s1 (stereo not given)  28.7%
30. OC1(CNc2cccc(F)c2)CCNCC1  28.5%
31. COCC(=O)NCCc1ccc(Cl)s1  28.4%
32. CN(Cc1cccnc1)Cc1cn2c(n1)CN(C1CCOC1)CC2 (stereo not given)  28.3%
33. O=c1cc(CNCc2ccc3c(c2)OCO3)nc2ccc(Br)cn12  28%
34. Cc1ccc2c(cnn2CCC(=O)NCc2csc(C3CC3)n2)c1  26.9%
35. O=C1CCCc2[nH]c(=O)c(C(=O)N(Cc3ccsc3)C3CC3)cc21  26.43%
36. Cc1[nH]ncc1C(=O)N1CCCC(c2cc(C(F)(F)F)[nH]n2)C1 (stereo not given)  24%
37. Cc1cccc2c1cnn2CCC(=O)NCc1csc(C2CC2)n1  23.6%
38. CCn1cc(CCC(=O)NCc2csc(C3CC3)n2)c(C)n1  22.9%
39. Cn1cccc1CNCC1CCCn2cc(C(C)(C)C)nc21 (stereo not given)  22.3%
40. CCOCCC1(CNC(=O)c2ccncc2Cl)CCC1  20.4%
41. Cc1nn(C)cc1C(=O)NCc1csc(C2CC2)n1  18.3%
42. CC(C)(C)C(=O)NCc1cnn2ccccc12  15.7%
43. CCOCCC(=O)Nc1ccnn1-c1ccc(Cl)cc1  12.9%
44. c1cnn(CC2CCCN2Cc2nc(C3CC3)no2)c1 (stereo not given)  11.4%
45. O=C(NCc1ccco1)[C@@]12CCO[C@@H]1CCN(CC1CCOCC1)C2  11.4%
46. O=C(Cc1ccon1)NC1CCCN(c2ccccc2F)C1=O (stereo not given)  9.72%
47. COCCN(Cc1ccccn1)C(=O)Nc1cccnc1-n1cccn1  9.4%
48. O=C(CO)N1CCCC(c2cc(C(F)(F)F)[nH]n2)C1 (stereo not given)  6.26%
49. CN(C)C(=O)CO[C@H]1CN(Cc2ccccc2)[C@@H]2CCCO[C@H]12  3.3%
50. CCn1cnnc1CNS(=O)(=O)N1CCCC1c1ccc(C)o1 (stereo not given)  2.79%
51. CC(C)c1nc(O)c2nnn(C[C@H]3CCCN(Cc4cccs4)C3)c2n1  2.55%
52. CN(CC1(C)COC1)C(=O)c1cc(-c2ccnn2C)nc2ccccc12  1.9%
53. CC(CN1CCOCC1)n1cncc1-c1cnn(Cc2ccccc2)c1 (stereo not given)  -3.135%
54. NC(=O)CN1CCOCC(Cc2ccccc2)C1 (stereo not given)  -4.51%
55. COCCN(Cc1nc2c(cnn2C)c(=O)[nH]1)C(C)COC (stereo not given)  -7.35%
56. CC(C)(C)c1ncc(CNCC2CCCn3ccnc32)s1 (stereo not given)  -7.66%
57. Cc1nc(CN2C[C@@H](NC(=O)C3CCC3)[C@H]3COC[C@H]32)cs1  -10.5%
58. CCn1nc(C)c2ncnc(NCCn3cccn3)c21  -15%
59. O=C(NCc1cnn2ccccc12)NC1CCCC1  -16.4%
60. CSC(C)C(=O)N(C)CC(=O)Nc1ccc(Br)cn1 (stereo not given)  -17.6%
61. CC(C)Cc1cc(C(=O)NCc2nnc[nH]2)[nH]n1  -21.3%
62. COCC(=O)NC(c1ccc(Cl)cc1)C(F)(F)F (stereo not given)  -21.8%
63. CN(C)C(=O)[C@@H]1C[C@H]2OCC[C@H]2N(CCOc2ccc(Cl)cc2)C1  -23.4%
64. Cc1noc(C)c1C(=O)N1CCCC(c2cc(C(F)(F)F)[nH]n2)C1 (stereo not given)  -27.9%
65. COCCC(=O)Nc1ccnc(Oc2ccccc2)c1  -30%
66. CCOC(=O)CSc1nnc([C@@H](N)C(C)CC)o1 (stereo not given in full)  -30.6%
67. CC(C)Cc1cc(C(=O)NCCN2CCCS2(=O)=O)[nH]n1  -36.385%
68. CC(C)CC1SCC(=O)Nc2c1cnn2C1CCCC1 (stereo not given)  -37.2%
69. Cc1cccc(C(=O)N2C[C@@H](OCc3ccncc3)[C@@H]3OCCC[C@@H]32)n1  -69.9%
70. COCCOCC(=O)Nc1ccc(C)cc1Cl  -71.6%
